High-throughput results: PubChem, University of Kansas High Throughput Screening Laboratory
mHTT CaM bind – disrupts binding of mutant huntingtin to calmodulin; P42858; AlphaScreen His-mHTT/GST-CaM binding, luminescence; inhibition, % at 15 µM; 190,000 compounds, 3.6% hits; AID 1671202;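 also: 0% = both proteins with DMSO and 100% = one protein alone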
Pf apPOL block – Pf-apPOL DNA polymerase inhibition. Recombinant Pf-apPOL, molecular beacon fluorescence, 1.5 h. inhibition, % at 10 µM. 210,000 compounds, 0.25% hits. AID 1794808
Starred values were filed as active, the others as inactive; / = no result shown; ! = not active in a repeat. Shown are actives, neighbours in structure and some others; about 3.5% of the full set was active somewhere. Rule as the data show it: active = inhibition above about 50%; inactive = the rest.

SMILES	mHTT CaM bind	Pf apPOL block
O=C1N=c2ccccc2=C1c1sc(Nc2ccc(Br)cc2)nc1O	28	6
COc1cc(CCC(C)=O)ccc1OC(=O)c1cccs1	/	-4
CN(Cc1ccccc1)c1cc2c(c3c1ccn3C)C1CCC2O1 (stereo unspecified)	72*	-4
O=C(NCc1cc(-c2cc3ccccc3o2)on1)c1c(F)cccc1Cl	-12	-8
Cc1ccc(C2=NN3C(C2)c2ccccc2OC32CCCCC2)o1 (stereo unspecified)	53*	-6
CCSc1ccsc1C1C(C#N)=C(N)N(c2ccc([N+](=O)[O-])cc2)C2=C1C(=O)CCC2 (stereo unspecified)	51*	5
Fc1cccc(CN2CCc3nc(Nc4ccc5c(c4)OCCO5)ncc3C2)c1	45	-2
O=C1CC(C(=O)N2CCc3ccccc3C2)CN1CCc1c[nH]c2ccc(F)cc12 (stereo unspecified)	46	2
CC1CCCC(NC(=O)CN2C(=O)COc3ccc(Cl)cc32)C1C (stereo unspecified)	-6	-16
CS(=O)(=O)N1CCC(C(=O)NCCCN2CCN(c3ccccc3)CC2)CC1	-13	-10
O=C(Nc1ccc(Oc2ccccc2)cc1)c1ccc2c(c1)OCO2	0	-9
CCCCC(=O)NC(c1ccc(Cl)cc1)c1ccc2cccnc2c1O (stereo unspecified)	17	1
Cc1ccc(Cn2cc(C(=O)O)c3ccccc3c2=O)o1	-2	14
Cc1cc(C(=O)Nc2nc3c(s2)CN(C(=O)c2cnn(-c4ccccc4)c2C)CC3)no1	3	4
COc1ccc(-c2nnc(-c3cccc([N+](=O)[O-])c3)o2)cc1	-13	6
COc1cccc(CNC(=O)N2CCCC3(C2)Nc2ccccc2NC3=NC(C)(C)C)c1 (stereo unspecified)	69*	4
CCc1ccccc1NC(=O)C1(C)Oc2cccnc2N(C)C1=O (stereo unspecified)	2	1
CCSc1nnc2c(n1)OC(c1cn[nH]c1-c1ccccc1)Nc1ccccc1-2 (stereo unspecified)	7	-6
O=C1CSC(c2cn(-c3ccccc3)nc2-c2cc3ccccc3oc2=O)N1Cc1ccco1 (stereo unspecified)	31	2
O=C(CCN1C(=O)c2ccccc2C1=O)Nc1ccc(Br)cc1C(=O)O	-3	-18
CC(=O)N(C)C1=C(N2CCCC2)C(=O)c2ccccc2C1=O	15	-3
O=C(NCC1COC2(CCCCC2)O1)C12CC3CC(CC(C3)C1)C2 (stereo unspecified)	-6	-4
CCN(CC)CCCNC(=O)C(C)C1CCN(S(=O)(=O)c2c(C)noc2C)CC1 (stereo unspecified)	4	0
CC(NC=C(C#N)c1nn[nH]n1)C(C)(C)C (stereo unspecified)	/	1
COc1ccc(-c2ccc(C=C3C(=O)OC(c4ccccc4)OC3=O)o2)c([N+](=O)[O-])c1 (stereo unspecified)	3	-3
SMILES	mHTT CaM bind	Pf apPOL block
COc1cc(/C=C2\C(=O)NN(c3ccc(C)c(C)c3)C2=O)cc(Cl)c1OC	58*	-6
Cc1ccccc1C(=O)Nc1cnc(N2CCCC2)nc1	-5	2
CC(=O)Nc1nonc1N1C(=N)S/C(=C\c2ccc(-c3cccc(C(F)(F)F)c3)o2)C1=O	56*	-13
CC(C)c1ccc(/C=C2\Sc3ccccc3C2=O)cc1[N+](=O)[O-]	40	-2
CC(=O)N1CC=C2C(C#N)=C(N)C(C#N)(C#N)C(c3cccc(Cl)c3)C2C1 (stereo unspecified)	20	-8
COc1ccccc1OCC(=O)Nc1ccc(Nc2ccccc2)cc1	61*	-2
O=[N+]([O-])c1ccc(C(F)(F)F)cc1S(=O)(=O)c1ccc(Cl)cc1	9	2
COc1ccc(C(=O)Nc2ccc(I)cc2C)cc1	-3	-3
O=C(Nc1ccc(N2CCCC2)cc1)c1ccccc1F	88*	-5
C=CCn1c(=O)c2c(ncn2Cc2cccc(C)c2)n(-c2ccc(F)cc2)c1=O	1	-2
CC(=O)Nc1ccc(C(=O)NCCNS(=O)(=O)c2ccc(OC(F)(F)F)cc2)cc1	-6	2
O=C1c2ccccc2-c2onc3c(N4CCOCC4)cc(N4CCOCC4)c1c23	39	-3
CCOc1ccc(NS(=O)(=O)c2ccc3[nH]c4c(c3c2)CCCCC4)cc1	94*	-6
CC(C)C(=O)N1N=C(c2ccc([N+](=O)[O-])cc2)CC1(O)C(F)(F)F (stereo unspecified)	0	-3
CCOc1ccc(NC(=O)CN(C)S(=O)(=O)c2ccc3[nH]c4c(c3c2)CCCC4)cc1	44	-2
CC(=O)Nc1cccc(N=Cc2cc(Cc3ccccc3)ccc2O)c1	95*	1
O=C(Cc1csc(NC(=O)c2cnccn2)n1)NCc1ccco1	38	4
O=C(Nc1ccc(Cl)cc1)c1cccc(S(=O)(=O)N2CCCCC2)c1	-14	3
Nc1nnnn1CC(=O)O	-4	/
Cc1cc2c(cc(C(=O)N3CCN(C)CC3)n2Cc2cccc(F)c2)s1	56*	-2
Cc1ccc(I)cc1S(=O)(=O)n1nnc2ccccc21	2	-2
COc1ccc(OC)c(-c2cc(C(=O)NCC#CCN3CCc4ccccc4C3)[nH]n2)c1	53*	2
O=C1CCC=C1CSc1ccccc1	-7	/
COc1ccc(-c2ccc3nc(N4CCC(C(=O)NC(C)C)CC4)sc3n2)cc1	14	-5
c1ccc2c(N3CCOCC3)nc(-c3ccncc3)nc2c1	61*!	1
SMILES	mHTT CaM bind	Pf apPOL block
Cc1ccccc1CNC(=O)C1(C)CCCN(S(=O)(=O)c2cccc(Cl)c2C)C1 (stereo unspecified)	61*	-3
O=C(NCCCSC1CCCCC1)c1csc2c1CCCC2	-27	-1
COc1cc(OC)cc(C(=O)Nc2c3c(nn2-c2cccc(C)c2)CSC3)c1	22	-1
Cc1cc(C=C2N=COC2=O)ccc1C(F)(F)F	/	-6
Cc1ccc(O)c(-c2cc(-c3ccccc3)n[nH]2)c1	74*	-3
Cc1cc(C)c(C)c(S(=O)(=O)N2CCC(c3noc(-c4ccccc4)n3)CC2)c1C	-5	-4
COc1cc(C)c(NC(=O)c2cc3ccccc3o2)cc1C(C)C	-14	-16
Cc1ccc(F)cc1S(=O)(=O)NCCC1CCN(C(=O)c2ccccc2)CC1	54*	2
O=c1[nH]c2ccc(Br)cc2c(-c2ccccc2)c1[N+](=O)[O-]	8	-8
NC(C(=O)O)c1ccccc1Br (stereo unspecified)	0	0
Cc1cccc(Nc2nccc(C3CCCN(C(=O)Cc4cccs4)C3)n2)c1 (stereo unspecified)	63*	-5
O=C(CSc1ccccc1)Nc1nnc(-c2cc(Cl)sc2Cl)o1	-5	-2
COc1cccc(C(=O)N2CCc3c(c(C(=O)NCc4ccc5c(c4)OCO5)nn3C)C2)c1	51*	-2
O=C(c1ccoc1)N1CCCC(c2ccnc(Nc3cccc(F)c3)n2)C1 (stereo unspecified)	72*	-2
